Only a selection was taken, and hits are over-represented in it overall.
NS1 function inh: qHTS Assay for Inhibitors of Influenza NS1 Protein Function | 0.4% of 270,000 active | AID 2326, 2010 | Potency, µM (doses to about 46.1 µM), inactives show at the top dose activity, positive = more growth; calls by dose curve; note: potency is the fitted concentration of half-maximal effect; actives are rising curves; nearly all actives have a fitted effect of over 50% in size
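Recovery from NS1-induced slow growth read by OD600 in budding yeast switched to galactose assay medium (pH 6.0, -URA) at 1:100 dilution. Compound 23 nl per well; the matching strain lacking NS1 serves as control.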
Cycloheximide cs: Cycloheximide Counterscreen for Small Molecule Inhibitors of Shiga Toxin | max response, % | cell reporter, cycloheximide protein synthesis inhibition counterscreen | 12% of 300,000 active; in the data active = max response mostly above about 13%, no sharp cut-off; inactive = mostly below about 14%; note: read at 38.3 µM for the half of the compounds with a filed dose; 0% is about no effect
AmpC no deterg: qHTS Inhibitors of AmpC Beta-Lactamase (assay without detergent); P00811; AmpC nitrocefin hydrolysis, absorbance 480 nm, 0.0001% Triton; Potency, µM (highest dose often 57.1 µM), inactives show at the highest dose activity change, negative = inhibition, actives largely listed as inhibitors; 0.52% of 330,000 active; AID 485341, 2010;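 note: potency is the fitted concentration of half-maximal effect; plate controls were no compound for no effect and no enzyme for full effect; nearly all actives have a fitted effect of over 20% in size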
Target sequence (P00811 whole entry, looked up): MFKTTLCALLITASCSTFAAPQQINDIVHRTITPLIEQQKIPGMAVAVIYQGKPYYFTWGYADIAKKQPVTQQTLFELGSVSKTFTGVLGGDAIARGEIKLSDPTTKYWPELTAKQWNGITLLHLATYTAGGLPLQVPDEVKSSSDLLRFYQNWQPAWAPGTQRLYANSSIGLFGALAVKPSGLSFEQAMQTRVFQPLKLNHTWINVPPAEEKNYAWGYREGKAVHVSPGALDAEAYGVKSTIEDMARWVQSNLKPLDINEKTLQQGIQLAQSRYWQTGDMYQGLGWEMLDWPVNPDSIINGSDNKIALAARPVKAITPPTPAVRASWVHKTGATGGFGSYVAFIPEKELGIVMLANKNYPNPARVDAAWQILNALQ
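20 mM phosphate pH 7.0 + 0.01% (detergent screen) or 0.0001% Triton X-100; 5.3 nM AmpC reagent; cpd preinc 15 min RT; nitrocefin (800 uM stock) to start; A480 q20 s × 4 min; Activity was normalised to no-enzyme and no-compound control wells.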
Shiga inhibitor: A qHTS for Small Molecule Inhibitors of Shiga Toxin; Vero cells, Shiga toxin protein synthesis inhibition reporter; inhibition, % at 38.7 µM; 9.2% of 290,000 active; in the data active = inhibition mostly above about 28%, no sharp cut-off; inactive = mostly below about 43%; note: 0% is about no effect
AmpC detergent: qHTS Inhibitors of AmpC Beta-Lactamase (assay with detergent); Potency, µM (titrated, usually from 114 µM), for inactives: top-dose activity change, negative = inhibition, most hits filed as inhibitors; AmpC hydrolysis of nitrocefin, absorbance 480 nm, 0.01% Triton; AID 485294, 2010; 0.041% of 370,000 active; P00811;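 note: potency is the fitted concentration of half-maximal effect; 0% = no-compound wells and -100% = no-enzyme wells; nearly all actives have a fitted effect of over 25% in size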
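AmpC (5.3 nM in the dispensed reagent) in 20 mM phosphate pH 7.0 with 0.01% (detergent screen) or 0.0001% Triton X-100 was preincubated with compounds for 15 min at room temperature. Nitrocefin was then added from an 800 uM solution, and hydrolysis was followed at 480 nm.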
* hit, by the source's call; i = inactive; ? = inconclusive; nt = no result shown; + = active, no number; [ ] = another dose, or the depositor's remark. Unless noted, calls come from the whole dose curve; as a rule, active = well fitted curve in the direction sought with a large enough effect; inconclusive = small, poorly fitted or top-dose-only effect, or another doubt; inactive = no such curve, though single readings can be large; an effect the other way counts as inactive or inconclusive.

SMILES	NS1 function inh	Cycloheximide cs	AmpC no deterg	Shiga inhibitor	AmpC detergent
O=C(O)C1CCCCC1C(=O)Nc1cccc(Cl)c1Cl (stereo not drawn)	-1.7%	-3.8	-21.2%	-4.6	?
Cc1ccc2nc(-c3ccc(Br)o3)oc(=O)c2c1	-58.1%	-1.9	-20.6%	-3.0	-0.2%
O=C(NCc1ccc(Cl)cc1)C1CCCN1C(=O)Nc1ccc(F)cc1 (stereo not drawn)	-2.4%	2.0	-4.0%	-7.2	?
Cc1ccc(N2C(=O)NC(=O)/C(=C\C=C\c3ccco3)C2=O)cc1C	28.8%	17.8*	-40.2%	12.3	-4.1%
Cc1nc(/C=C/c2ccccc2)[nH]c(=O)c1-c1ccccc1	3.8%	32.6*	-24.6%	94.2*	-2.6%
O=C(Nc1ncc(Cl)cc1Cl)c1c(F)cccc1Cl	nt	20.9	-19.3%	65.8*	7.5%
COc1cccc(-c2nc3c(c(SCC(=O)Nc4cccc(C)c4C)n2)Cc2c(CO)cnc(C)c2O3)c1	nt	nt	nt	nt	-0.4%
Cc1onc(-c2c(F)cccc2Cl)c1C(=O)NCc1ccccc1	19.3%	-6.6	2.2%	7.4	-2.0%
Cn1cc(Br)c(C(=O)NNC(=O)c2ccc(Br)cc2)n1	-19.3%	35.3*	-28.7%	+	-9.1%
O=C1NC(=O)N(c2ccccc2)C(=O)/C1=C/C=C/c1ccco1	2.8%	36.1*	-36.3%	57.2*	7.0%
COc1ccc(NC(=O)c2ccc(-n3cccn3)c([N+](=O)[O-])c2)cc1	-4.3%	-0.5	-30.0%	26.8	-13.3%
O=[N+]([O-])c1cccc(/C=N/NC2=NCCCCC2)c1	10.4%	35.7*	-29.9%	62.0*	-7.7%
c1csc(-c2csc(-c3cccs3)n2)c1	-20.8%	30.0*	-34.3%	118.4*	?
CCOc1ccc(-c2nonc2NC(=O)c2oc3cc(C)c(C)cc3c2C)cc1OCC	nt	nt	nt	nt	0.7%
O=C(N/N=C/c1c(-c2ccccc2)[nH]c2ccccc12)c1cccnc1	-7.9%	26.6*	3.1%[2.29 µM]	64.6*	?
COc1ccc(C(=O)Nc2ncc3c(n2)CC(C)CC3=O)cc1 (stereo not drawn)	2.8%	19.1*	-17.3%	24.1	-1.7%
Oc1ccc(-c2nc(-c3ccc(O)c(O)c3)cs2)cc1	-18.1%	23.4	-44.8%	94.1*	-15.6%
Cc1occc1C(=O)N/N=C/c1ccccc1[N+](=O)[O-]	-10.0%	61.8*	-18.6%	64.5*	4.2%
CC(=O)c1ccc(NC(=O)CCS(=O)(=O)c2ccc3c(c2)n(C)c(=O)c(=O)n3C)cc1	?	1.0	-8.3%	-5.9	8.5%
COc1cc2c(cc1OC)CN(C(=O)CN1CCN(S(=O)(=O)c3ccccc3Br)CC1)CC2	-26.1%	17.3*	135.8%	68.6*	-7.1%
CCOc1ccc(-c2nc(=S)[nH][nH]2)cc1	4.7%	41.1*	-10.5%	29.0	-18.6%
COC(=O)c1ccc(/C=N/n2c(C)nc3ccccc3c2=O)cc1	-0.1%	20.7*	-11.4%	41.2*	-1.3%
Cc1[nH]n(C(N)=S)c(=O)c1N=Nc1ccc(S(=O)(=O)N2CCCC2)cc1	-16.4%	19.4*	-30.9%	23.5	3.0%
Cn1nnnc1SCC(=O)NC1CCCC1	4.9%	6.8	-2.2%	-2.5	-3.8%
O=C(CCC(=O)N1CCOc2ccccc21)NCCc1ccccc1	8.5%	8.3*	0.5%	12.3	?
SMILES	NS1 function inh	Cycloheximide cs	AmpC no deterg	Shiga inhibitor	AmpC detergent
Cc1nc2ccccc2c2oc(C(=O)N3CCN(C(=O)c4ccco4)CC3)cc12	-42.5%	-4.4	84.5%	21.0	?
CCCCN(C)C(=O)c1ccc2c(c1)NC(=O)C(CC(C)C)N2 (stereo not drawn)	nt	nt	nt	nt	-0.5%
Cc1cc(C)c2sc(N(Cc3cccnc3)C(=O)CCOc3ccccc3)nc2c1	nt	nt	nt	nt	-1.2%
O=C(NCc1ccc(F)cc1)Nc1ccc(Cl)cc1	-2.6%	36.0*	-8.9%	59.1	-8.6%
O=C(N/C(=N\O)c1ccccc1)Nc1ccc(Cl)cc1	-70.6%	25.9	-6.0%	47.6*	-6.6%
Cc1ccsc1/C=N/NC(=O)c1c[nH]c2ccccc12	-3.7%	59.9*	-24.0%	106.3*	-6.0%
CCN(CC)c1ccc2cc(-c3nc4ccccc4n3C)c(=O)oc2c1	-3.5%	36.9*	-16.0%	80.5*	-12.5%
Cc1cc(C)cc(NC(=O)NC(C)C2CCCO2)c1 (stereo not drawn)	4.5%	9.3	7.9%	8.1	1.4%
CC(C)(CO)NCc1cccc(OCc2ccc(Cl)cc2)c1	-3.0%	14.5	0.0%	+	-13.9%
CCOC(=O)C(=O)Nc1ccc2c(c1)OCO2	10.8%	13.0	nt	34.8	3.3%
CCc1nc(Nc2ccc(N3CCN(C(C)=O)CC3)cc2)c2oc3ccccc3c2n1	-42.1%	18.1*	183.1%	-4.5	35.5µM*
O=C(CN1C(=O)C2C3C=CC(C3)C2C1=O)NCc1ccccc1 (stereo not drawn)	3.8%	-4.1	-12.9%	-23.0	-8.2%
Cc1nnc(Sc2cc(NCCO)c([N+](=O)[O-])c3nonc23)s1	nt	-1.7	-57.5%	-6.3	?
O=C(CSCC(=O)N1CCOCC1)Nc1ccccc1	0.2%	-3.7	-14.0%	-1.7	-8.3%
CC(C(=O)NCc1ccccc1)N1CCN(c2ccc(F)cc2)CC1 (stereo not drawn)	5.4%	-5.7	8.0%	-5.3	4.1%
C[C@@H]1CC2OC(=O)[C@@]3(C)C(=O)CC[C@@](C)(C23)[C@@]1(O)CCc1ccoc1 (stereo partly drawn)	0.7%	26.4*	-0.4%	-4.2	-2.1%
CC1=NN(c2nc(-c3ccc(C)cc3)cs2)C(=O)C1N=Nc1cccc(O)c1 (stereo not drawn)	nt	9.3	-38.1%	15.3	-13.3%
O=C(CN1CCN(Cc2ccc(Cl)cc2)CC1)N/N=C/C=C/c1ccccc1[N+](=O)[O-]	-17.7%	-7.3	265.8%	-3.8	-3.7%
COC(=O)c1ccc(NC(=S)NC2CCc3ccccc32)cc1 (stereo not drawn)	0.6%	1.0	-23.1%	-10.9	5.3%
COc1ccc2c(c1)c1c(c(=O)n(-c3ccccc3)c(=O)n1CC(=O)NCCC1=CCCCC1)n2C	nt	nt	nt	nt	1.0%
COc1ccc(-n2nc(C(=O)NCc3ccc(F)cc3)c3c4ccccc4n(C)c3c2=O)cc1	nt	nt	nt	nt	-3.3%
COc1ccc(NC(=O)CCc2c(C)nc3c(c2C)c(=O)n(C)c(=O)n3C)c(OC)c1	nt	nt	nt	nt	17.2%
CC(=O)NCCc1nc2cc(NC(=O)c3ccc(Cl)cc3)ccc2n1C	10.1%	23.9*	47.9%	64.3*	-10.4%
O=C(CSc1ncnc2c1oc1ccccc12)Nc1nc2ccccc2s1	0.3%	-3.3	0.794µM*	10.0	?
Cc1ccc(C(=O)Nc2ccc3cn[nH]c3c2)cc1S(=O)(=O)N1CCCCC1	-6.7%	38.2*	-37.9%	76.4*	-0.6%
SMILES	NS1 function inh	Cycloheximide cs	AmpC no deterg	Shiga inhibitor	AmpC detergent
CCN=c1scc(C)n1/N=C/c1cc(Br)c(O)c(Br)c1	nt	19.8	-26.8%[11.4 µM]	31.5*	-14.3%
O=C(Nc1ccc(Cl)cc1)N1CC=CCC1	-34.8%	84.3*	-8.5%	108.8*	3.9%
NC(=O)C1(N2CCCCC2)CCN(C(=O)Nc2ccc(F)cc2)CC1	nt	nt	nt	nt	24.7%
COc1ccc(-c2nnc(SCC(=O)Nc3ccc(Cl)cc3)s2)cc1	nt	nt	nt	nt	0.8%
Nc1nc(NCc2c(F)cccc2Cl)nn1-c1ccccc1	-1.2%	25.1*	-56.6%	55.9*	?
CCOC(=O)c1c(C)oc2ccc(N(C(C)=O)S(=O)(=O)c3c(C)cc(C)cc3C)cc12	nt	nt	nt	nt	0.0%
